# Rows were chosen to be rich in hits. Some 9.3% of all compounds tested hit in one or more screens of this group.
# FMDV antiviral: antivirals against foot and mouth disease virus; FMDV antiviral cell-based qHTS; Potency, µM (doses to about 57.9 µM), for inactives: at the highest dose activity change, negative = inhibition, hits mostly inhibitors; 410,000 compounds, 1.2% hits; calls by dose curve; tested in HEK293T cells; note: read-out not given here; potency is the fitted concentration of half-maximal effect; nearly all actives have a fitted effect of over 45% in size
# HCMV antiviral: human cytomegalovirus inhibition | HFF cells, HCMV-luciferase reporter, 72 h; active compounds read low | activity change, negative = inhibition, % at 57.5 µM | 410,000 compounds, 4.5% hits; in the data active = activity change below about -60%; inconclusive = no clear call, values can overlap the other calls; inactive = above about -39%
#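 After 16 h attachment at 37C, HFF cells received test compound and HCMV-luciferase (1 PFU/cell); reporter luminescence read 72 h later, data normalized against buffer-only and known inhibitor Salinomycin.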
# VACV Venus inh: inhibitors of vaccinia virus (Venus reporter). Vaccinia virus Venus reporter expression, fluorescence. Potency, µM (series often up to 36.5 µM), for inactives: at the highest dose activity change, negative = inhibition, hits mostly inhibitors. 330,000 compounds, 0.46% hits; calls by dose curve; tested in A549 cells; note: potency is the fitted concentration of half-maximal effect; nearly all actives have a fitted effect of over 30% in size
# Vaccinia mCherry: inhibitors of vaccinia virus infection (mCherry reporter signal) | Vaccinia virus mCherry reporter infection, fluorescence | Potency, µM (series often up to 36.5 µM), for the others: top-dose activity change, negative = inhibition, most hits filed as inhibitors | 310,000 compounds, 0.63% hits; calls by dose curve; tested in A549 cells; note: potency is the fitted concentration of half-maximal effect; nearly all actives have a fitted effect of over 35% in size
# HCV inhibitor: HCV inhibition; Huh7.5.1 HCVcc-Cre infection, luciferase reporter, 44 h; Potency, µM (top dose mostly 41.8 µM), for inactives: at the top dose activity change, negative = inhibition, most hits filed as inhibitors; 340,000 compounds, 3.4% hits; AID 651820; note: potency is the fitted concentration of half-maximal effect
#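 Infectious HCV cell culture screen: compound-treated cells (1,000/well, pre-plated 4 h) are infected with HCVcc-Cre at roughly 0.5 moi and grown 44 h. Infection is quantified by luciferase signal after 15 min substrate incubation at room temperature.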
# Sm TGR inh: S. mansoni TGR enzyme inhibition | purified TGR, DTNB reduction, TNB absorbance 405 nm | Potency, µM (doses to about 114 µM), inactives show top-dose activity change, negative = inhibition, usual class: inhibitors | 360,000 compounds, 3% hits | AID 485364; note: potency is the fitted concentration of half-maximal effect; nearly all actives have a fitted effect of over 60% in size
#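 TGR 20 nM + NADPH 100 uM (dispensed conc.), cpd preinc 15 min RT; start with NADPH (500 uM addition) then DTNB (15 mM addition). Kinetic TNB absorbance, 405 nm filter. Four-parameter Hill fit across titration.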
# The depositor's hits bear a star; i = inactive; u = inconclusive; x = no result given; ! = repeats disagree; [ ] = dose if it differs, or a comment. Unless noted, calls come from the whole dose curve; as a rule, active = well fitted curve in the direction sought with a large enough effect; inconclusive = small, poorly fitted or top-dose-only effect, or another doubt; inactive = no such curve, though single readings can be large; an effect the other way counts as inactive or inconclusive. % is set by controls: 0 for no effect and ±100 for the full control effect.
SMILES,FMDV antiviral,HCMV antiviral,VACV Venus inh,Vaccinia mCherry,HCV inhibitor,Sm TGR inh
O=[N+]([O-])c1cc(C(F)(F)F)ccc1N1CCCNCC1,-10.3%,26.6,-0.1%,-0.1%,-10.4%,28.2µM*
Cc1ccnc(NC(=O)c2ccccc2NC(=O)c2ccc(Cl)cc2Cl)c1,7.4%,3.9,x,x,10µM*,0.0%
COc1ccc(CCN2CCC(CNC(=O)c3cnn(-c4cccc(Cl)c4)c3C3CCN(C(=O)OC(C)(C)C)CC3)CC2)cc1,-6.0%,-100.9*,u,u,x,-24.2%
COc1ccc(CCNC(=O)c2cc3c(=O)n4ccccc4nc3n(Cc3ccco3)c2=N)cc1OC,-6.4%,u,x,x,2.24µM*,-22.0%
O=C(COC(=O)CNC(=O)C1CCCCC1)NC1CCCC1,x,x,-7.2%,i,x,x
COc1ccc2c(c1)c(C(=O)O)c(C)n2-c1ccc(Cl)cc1,-15.7%,-62.9*,x,x,2.3%,2.9%
COc1ccc(Cl)c(Cn2c(NCCN)nc3c2c(=O)n(C)c(=O)n3C)c1,4.9%,-4.7,-15.3%,-14.1%,x,1.0%
Cc1cc(NC(=O)CSc2nc(Cc3ccccc3)c(C)[nH]2)no1,5.0%,4.1,-8.4%,i,u,35.5µM*
Clc1cccc(Cl)c1NC1=NCCN1,-9.0%[97.4 µM],x,-15.4%[87.9 µM],-1.7%[87.9 µM],x,-7.5%
CCc1nnc(NC(=O)COc2ccc(N(C)S(=O)(=O)c3ccc(C)cc3)cc2)s1,-12.6%,-102.4*,x,x,-23.2%,8.7%
COc1ccc(NC(=O)c2sc3ncnc(N4CCN(c5ccccn5)CC4)c3c2C)cc1Cl,u,u,x,x,6.31µM*,-5.6%
O=C(COC(=O)c1cc(S(=O)(=O)N2CCOCC2)ccc1F)NCc1ccco1,-8.3%,16.3,-24.5%,-24.3%,17.8%,44.7µM*
CC(C)[C@H]1COCCS(=O)(=O)N1Cc1cccc([N+](=O)[O-])c1,x,x,28.2µM*,u,x,x
COc1ccc(N(C)S(=O)(=O)c2cccc(C(=O)N3CCN(c4ccccc4)CC3)c2)cc1,u,-24.2,-8.4%,-28.7%,u,-17.3%
COC(=O)C1CC(O)C(O)C(O)C1 (stereo not given),-23.6%,8.8,-2.8%,-7.6%,14.5%,x
COc1ccc(-c2cc(C(=O)Nc3c(C)nn(Cc4ccccc4Cl)c3C)no2)cc1OC,u,-5.4,x,x,8.91µM*,-0.5%
CCOc1ccc(N2C(=O)CC(N3CCC(NC(=O)Nc4ccccc4)CC3)C2=O)cc1 (stereo not given),-12.1%,6.1,-8.3%,x,19.8%,-9.7%
COc1ccccc1NS(=O)(=O)c1ccc(C(=O)OCC(=O)NCc2ccco2)cc1,-13.7%,36.2,-13.8%,-16.3%,18.1%,39.8µM*
CC(C)(C)C(=O)OCc1nc(-c2ccc3c(c2)OCCO3)cs1,10.5%,72.4,x,x,-0.6%,12.7%
CCCN1CCc2c(sc(NC(=O)CCS(=O)(=O)c3ccccc3)c2C(=O)OC)C1,-11.2%,-9.1,-28.3%,u,2.8%,22.4µM*
O=C(NCCc1c[nH]c2ccccc12)O[C@H]1CC[C@@]23CCCN2C(=O)CCC[C@H]3[C@H]1Cc1ccccc1,x,15.6,x,x,x,x
Cc1nc2cccnc2n1-c1cccc(C(=O)N2CCN(c3cccc(Cl)c3)CC2)c1,25.1µM*,0.0,-27.6%,u,x,8.9%
O=c1c2cc(N3CCOCC3)ccc2[nH]c(=S)n1Cc1ccco1,8.6%,36.8,x,x,-24.0%,8.91µM*
Cc1cn2c(=O)cc(COc3cccc(NC(=O)c4ccccc4C)c3)nc2s1,-13.5%,-68.7*,-4.1%,-10.5%,x,1.5%
CCc1ccc(C2=CSC3=NCCN23)cc1,-8.9%,22.3,x,x,5.6%,-1.8%
COc1ccccc1S(=O)(=O)Cc1ccc(C(=O)NC(C)c2ccc3c(c2)OCCO3)o1 (stereo not given),-17.5%,-1.6,x,x,-17.3%,39.8µM*
O=C(NCc1cccnc1)/C(=C\c1ccc(-c2ccc(Br)cc2)o1)S(=O)(=O)c1ccccc1,3.16µM*,-102.6*,10µM*,u,11.2µM*,50.1µM*
CC(C)C[C@@H](COc1ccccc1)N1CCN(Cc2ccccc2)CCC1=O,-13.9%,-102.5*,-2.6%,-20.9%,-15.2%,-24.2%
CCc1ccccc1NS(=O)(=O)c1ccc(OC)c2ncccc12,6.8%,u,-6.1%,-10.3%,-18.4%,4.1%
CC1(C)CC(=O)C(=Cc2cn(-c3ccccc3)nc2-c2ccc(Cl)cc2)C(=O)C1,u,-4.9,-4.7%,x,u,-15.2%
